Screens: PubChem BioAssay, National Center for Advancing Translational Sciences (NCATS)
FMDV antiviral: High Throughput Screening for Foot and Mouth Disease Virus Antivirals; 410,000 tested, 1.2% active; FMDV antiviral cell-based qHTS; Potency, µM (titrated, usually from 57.9 µM), for the others: at the highest dose activity change, negative = inhibition, usual class: inhibitors; calls by dose curve; tested in HEK293T cells; also: read-out not given here; potency is read from the fitted curve at half-maximal effect; % is scaled to controls: 0 for no effect and ±100 for the full control effect; nearly all actives have a fitted effect of over 45% in size
CHX counter: Cycloheximide Counterscreen for Small Molecule Inhibitors of Shiga Toxin. cell reporter, cycloheximide protein synthesis inhibition counterscreen. max response, %. 300,000 tested, 12% active; in the data active = max response mostly above about 13%, no sharp cut-off; inactive = mostly below about 14%; also: read at 38.3 µM for the half of the compounds with a filed dose; 0% is about no effect
Shiga inhibitor: A qHTS for Small Molecule Inhibitors of Shiga Toxin. AID 2315, 2010. inhibition, % at 38.7 µM. Vero cells, Shiga toxin protein synthesis inhibition reporter. 290,000 tested, 9.2% active; in the data active = inhibition mostly above about 28%, no sharp cut-off; inactive = mostly below about 43%; also: 0% is about no effect
Sm TGR inh: qHTS Assay for the Inhibitors of Schistosoma Mansoni Peroxiredoxins; purified TGR, DTNB reduction, TNB absorbance 405 nm; AID 485364, 2010; Schistosoma mansoni thioredoxin glutathione reductase (TGR), Q962Y6; 360,000 tested, 3% active; Potency, µM (series often up to 114 µM), for inactives: at the highest dose activity change, negative = inhibition, most hits filed as inhibitors; active = well fitted inhibition curve with a large enough effect; inconclusive = small, poorly fitted or top-dose-only effect; inactive = no such curve, though single readings can be large or run the other way; also: potency is read from the fitted curve at half-maximal effect; % is scaled to controls: 0 for no effect and ±100 for the full control effect; nearly all actives have a fitted effect of over 60% in size
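First, TGR (20 nM dispensed) and NADPH were mixed with compound. Second, a 15 min room-temperature incubation followed. Third, further NADPH and then DTNB were added to start the reaction. Finally, TNB absorbance was monitored kinetically.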
* = called active by the depositor; ? = inconclusive; . = not tested or not shown. An excerpt weighted towards active compounds, which were near 12% of everything screened.

SMILES	FMDV antiviral	CHX counter	Shiga inhibitor	Sm TGR inh
O=C(NC(=S)Nc1ccccc1)c1ccc(Br)o1	67%	36*	79*	?
COc1ccc(-c2ccc(CCC(=O)O)n2CC(=O)Nc2cccc(C(F)(F)F)c2)cc1	0%	.	.	-32%
COc1cccc(C=Nc2cccc3c(=O)[nH][nH]c(=O)c23)c1O	11%	24*	60*	-2%
COc1cccc(/C=N/Nc2cc(Cl)nc(C)n2)c1O	24%	32*	54*	-3%
C=CCn1c(NCc2ccccc2O)nc2ccccc21	41%	22*	.	-7%
C=CCN1CCN(C(=O)CSc2ccccc2)CC1	60%	34*	32*	0%
O=C(CNCCc1ccccc1)Nc1ccc(C(=O)N2CCCCC2)cc1	16%	28*	73	2%
O=C(/C=C/c1ccc(Br)o1)Nc1nccs1	59%	39*	95*	3.2µM*
Cc1ccc(S(=O)(=O)CCC(=O)NCCN2C(=O)S/C(=C\c3ccccc3)C2=O)cc1	?	16*	36	-6%
CCCN(CCC)C(=O)Cn1c(=O)n(-c2cccc(OC)c2)c(=O)c2c3c(sc21)CCCC3	-29%	.	.	9%
Cc1ccc(Cl)cc1NC1=C/C(=N\S(=O)(=O)c2cccs2)c2ccccc2C1=O	14µM*	-1	-10	-17%
O=C(N/N=C/c1ccc(N2CCOCC2)cc1)c1ccc(O)cc1	-4%	37*	73*	45µM*
O=C(CSc1cn(CCNC(=O)c2ccc3ccccc3c2)c2ccccc12)NCc1ccco1	?	15*	22	5%
O=C(c1ccco1)N(CCC(c1ccccc1)c1ccco1)Cc1ccco1 (stereo not given)	?	8	10	10µM*
Cn1c(=NC(=O)C2CCCCC2)sc2cc([N+](=O)[O-])ccc21	29%	42*	99*	0%
COc1ccc(CNc2cc(-c3ccc(OC)cc3)nc3nncn23)cc1	?	.	.	-32%
CN(C)c1cccc(C(=O)NCC2CCCO2)c1 (stereo not given)	40%	14	42*	10%
Cc1ccnc(NC(=O)Nc2ccc3c(c2)OCO3)c1	15%	27*	74*	-15%
O=C(Nc1ccc(C(F)(F)F)cc1)c1cccnc1N1CCOCC1	-9%	-3	-8	-13%
C=CCSC1=NN2CCS(=O)(=O)N=C2S1	8%	1	17	7%
COc1cccc(NC(=O)Nc2ccc(C(C)(C)C)cc2)c1	12%	25*	51*	3%
O=C1CC(c2ccc(O)cc2)Oc2cc(O)cc(O)c21 (stereo not given)	-17%	14*	36	-14%
Fc1ccccc1-n1cc(-c2ccccc2)[nH]c1=S	24%	29*	36	11%
Cc1sc(NC(=O)CS(=O)(=O)c2ccccc2)c(C#N)c1C	63%	.	.	4%
COc1ccc(C2/C=C\CN(C(=O)C3CCCCC3)C(C)C(=O)N2Cc2ccc(F)cc2)cc1 (stereo not given)	.	-10	-3	.
SMILES	FMDV antiviral	CHX counter	Shiga inhibitor	Sm TGR inh
COc1cc2c(c(OC)c1)C(c1cccc(F)c1F)CC(=O)N2 (stereo not given)	-16%	.	.	6%
COc1ccc(/C=C2\SC(=O)N(CC(=O)NC3CCS(=O)(=O)C3)C2=O)cc1 (stereo not given)	-7%	-5	-6	0%
COc1ccc(NC(=O)c2cc(-c3ccc(C)o3)nc3ccccc23)cc1OC	-12%	38*	80*	?
CC(C)OC(=O)c1cc2c(=O)[nH]c(C(Cl)(Cl)Cl)nc2o1	23%	30	28	28µM*
Cc1ccc(C(=O)NC2CCCCCC2)o1	52%	20*	40*	0%
Cc1ccc(/C=C/C2=NN(C)C(=O)CC2)cc1	23%	27*	63*	0%
CCOC(=O)CCC(=O)NCc1ccc2[nH]c(C)cc2c1	11%	-2	16	50µM*
CC(C)(C)c1cc(CCC(=O)NCc2ccncc2)cc(C(C)(C)C)c1O	9%	19*	24	-1%
Cc1sc2ncnc(N3CCC(C(=O)Nc4ccc(Br)cc4Br)CC3)c2c1C	20µM*	.	.	-1%
CCN(CC)C1CCN(C(=O)c2cnn(-c3nccc(-c4ccccc4OC)n3)c2-c2ccco2)C1 (stereo not given)	6%	.	.	.
COc1ccc(NC(=O)CN(C)C(=O)c2cc(-c3ccco3)nc3ccccc23)cc1	?	.	.	5µM*
Cc1ccc(CNC(=O)Cn2ccn(-c3cccc(Cl)c3)c(=O)c2=O)cc1	2%	.	.	-1%
CCCCOc1ccc(C2=NC(c3ccncc3)=Nc3ccc(OCC)cc3N2)cc1	-12%	.	.	-4%
CCOC(=O)c1sc2ccccc2c1S(=O)(=O)NCc1ccc(F)cc1	104%	.	.	2%
O=C(N1CCOCC1)N1CCN(c2nc(-c3ccccc3)cs2)CC1	0%	30*	60	-8%
Cn1c2cc(C(=O)O)sc2c2cnn(Cc3ccccc3F)c(=O)c21	.	0	-1	.
CCOC(=O)c1ccc(NC(=O)CC2C(=O)N(c3cccc(OC)c3)C(=O)N2Cc2ccc(OC)cc2)cc1 (stereo not given)	-15%	.	.	7%
CCCCN(C)C(=O)CN1C(=O)c2cccnc2Oc2ccc(Cl)cc21	8%	.	.	-5%
O=C(COCc1cc(-c2ccc(F)cc2)on1)Nc1cc(Cl)ccc1O	-20%	.	.	0%
Oc1ccc(N=Cc2cc(Br)c(N3CCOCC3)o2)cc1	-6%	-2	6	18µM*
COc1ccc(NC(=S)NCc2cccs2)cc1	51%	19*	47*	.
COc1ccc(CNC(=O)c2nn(-c3ccccc3C)nc2CO)cc1	-24%	.	.	4%
COc1ccc(-c2csc(NC(=O)CS(=O)(=O)c3ccccc3)n2)c(OC)c1	-20%	.	.	.
O=C1CN(CC(=O)Nc2cccc(Cl)c2Cl)c2ccccc2N1	-13%	7	2	50µM*
CC(=NC1CCCC1)c1c(C)[nH]n(-c2nc3ccccc3s2)c1=O	-16%	40*	75*	0%
SMILES	FMDV antiviral	CHX counter	Shiga inhibitor	Sm TGR inh
Cc1ccc(S(=O)(=O)c2cn(CC(=O)Nc3ccc(F)cc3)c3cc4c(cc3c2=O)OCO4)cc1	-7%	.	.	-6%
CCc1ccc(N2CC(c3nc4ccccc4n3Cc3ccccc3C)CC2=O)cc1 (stereo not given)	-24%	.	.	-8%
COC(=O)c1sc(NC(=O)CSc2nnnn2C)nc1C	34%	29*	121*	4%
CC(CN(C)C)C(C)(O)Cc1ccc(Cl)cc1 (stereo not given)	.	5	-19	.
Cn1c(SCc2cccc(F)c2)nnc1-c1ccccn1	65%	36*	58*	?
CCc1ccc(/C=C\C(=O)N2CCCC2)cc1	34%	.	.	.
CNc1nc(Cl)nc2c1ncn2CC(COC(=O)C(C)(C)C)COC(=O)C(C)(C)C	.	-6	-7	.
Cc1nc(N)sc1N=Nc1ccccc1C(F)(F)F	35%	45*	112*	18%
N#C/C(=C/c1ccc(N2CCOCC2)o1)c1nc2ccccc2[nH]1	-61%	34*	58*	?
O=[N+]([O-])c1cccc(/C=N/Nc2nccnc2Cl)c1	16%	42*	77*	9%
Cc1ccc(-c2nnc(SCC(=O)NC3CC3)o2)cc1	17%	24*	61*	10%
